Only some compounds are listed: those with a hit (about 4.5% of all), similar ones and a draw of the others.
NLRP3 yeast inh – inhibitors of NALP3 inflammasome in yeast; Yeast reconstituted NLRP3/ASC/caspase-1, beta-gal luminescence, 24 h; inhibition, % at 10 µM; 330,000 tested, 0.39% active;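 active means inhibition of 50% or more; inactive means inhibition below 50%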;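 further: plate controls were induced DMSO wells for no effect and uninduced yeast grown without galactose for full effect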
tim23-1 inh – tim23-1 yeast growth inhibition | 330,000 tested, 1.3% active | inhibition, % at 20 µM | S. cerevisiae tim23-1 growth, BacTiter-Glo luminescence, 24 h;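 active means growth inhibition of the mutant yeast at or above 50%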;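 further: temperature-sensitive mutant grown at 25 °C; plate controls were DMSO-treated mutant yeast for no effect and medium wells lacking yeast for full effect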
PfHsp90 set2 – reduces growth (ATP signal) of yeast expressing P. falciparum Hsp90. S. cerevisiae expressing PfHsp90, BacTiter-Glo ATP, 48 h; yeast lacking PDR1 and PDR3 efflux regulators. inhibition, % at 9.4 µM. 310,000 tested, 0.32% active. AID 504621;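 active means every replicate shows inhibition above about 80%, whatever the replicate mean, limit read from the data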;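 further: 0% = DMSO neutral controls and 100% = 20 µM radicicol positive controls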
TIM10 inh – TIM10 yeast growth inhibition | AID 463195 | 330,000 tested, 1.4% active | inhibition, % at 10 µM | S. cerevisiae TIM10 strain growth, BacTiter-Glo luminescence, 24 h;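 active means inhibition of 40% or more at the single tested concentration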;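 further: wild-type TIM10 isogenic control strain grown at permissive 25 °C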
tim10-1 inh – inhibits growth of tim10-1 mutant yeast; S. cerevisiae tim10-1 ts strain growth, BacTiter-Glo, 24 h; inhibition, % at 20 µM; 330,000 tested, 2.2% active; AID 463190;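 active means inhibition of at least 40%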;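 further: mutant grown at 25 °C; 0% = DMSO wells with yeast and 100% = wells holding no yeast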
SKKanGAS inh – blocks kanamycin growth of S. pyogenes SKKanGAS strain. BacTiter-Glo, 6 h. inhibition, % at 7.5 µM. 300,000 tested, 1.3% active. AID 1662;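 active means mean replicate score, as percent of positive control median, at least 50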;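 further: strain carries kanamycin resistance gene driven by streptokinase promoter and grows in 40 µg/ml kanamycin; loss of luminescence reflects streptokinase promoter inhibition or plain growth inhibition; 0% = median of DMSO wells and 100% = positive control at its reference dose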
An asterisk follows results filed as active.

What do the screens show for `Cc1ccc(CSc2nc3ccsc3c(=O)n2Cc2ccccn2)cc1`?
NLRP3 yeast inh: -2; tim23-1 inh: 40; PfHsp90 set2: 78*; TIM10 inh: 19; tim10-1 inh: -14; SKKanGAS inh: 17

Results for CCN1C[C@@H]2[C@@H]3C(=O)N(Cc4ccccc4)C(=O)[C@@H]3[C@](CC)(C1=O)N2C(=O)c1ccc(Cl)c(Cl)c1 ?
PfHsp90 set2: 10

What do the screens show for `CCOc1ccc(CN(CCC#N)C(=S)NC(=O)c2ccccc2)cc1`?
NLRP3 yeast inh: 8; tim23-1 inh: 8; PfHsp90 set2: -17; TIM10 inh: 33; tim10-1 inh: 34; SKKanGAS inh: 0

What do the screens show for `CC(Sc1nc2cc([N+](=O)[O-])ccc2n1-c1cccc(C(F)(F)F)c1)C(=O)NC(N)=O` (stereo not given)?
NLRP3 yeast inh: 1; tim23-1 inh: -14; PfHsp90 set2: -23; TIM10 inh: -43; tim10-1 inh: 6; SKKanGAS inh: 51*

How did CC(C)(O)C#Cc1ccc(CNC[C@H]2O[C@@H](n3cnc(C(N)=O)n3)[C@H](O)[C@@H]2O)s1 do in these assays?
PfHsp90 set2: -29

How did COc1ccc(S(=O)(=O)Nc2c(O)ccc3ccccc23)cc1OC do in these assays?
NLRP3 yeast inh: 1; tim23-1 inh: 24; PfHsp90 set2: 0; TIM10 inh: 13; tim10-1 inh: 25; SKKanGAS inh: 16

How did CCCCn1c(O)c(N=NC(=O)c2ccccc2NS(=O)(=O)c2cccs2)c2ccccc21 do in these assays?
NLRP3 yeast inh: 4; tim23-1 inh: 0; PfHsp90 set2: -14; TIM10 inh: 15; tim10-1 inh: 13; SKKanGAS inh: 71*

Results for Oc1ccc(Cl)cc1C1=NNC(c2cccs2)C1 (stereo not given) ?
NLRP3 yeast inh: -12; tim23-1 inh: 45; PfHsp90 set2: -34; TIM10 inh: 30; tim10-1 inh: -12; SKKanGAS inh: 61*

How did CC(SCc1ccccc1)C(=O)Nc1ccccc1 (stereo not given) do in these assays?
NLRP3 yeast inh: 30; tim23-1 inh: 2; PfHsp90 set2: -4; TIM10 inh: -6; tim10-1 inh: -4; SKKanGAS inh: 2

Results for CNS(=O)(=O)c1ccc(NC(=O)c2cnn3c(C(F)F)cc(-c4ccccc4)nc23)cc1 ?
NLRP3 yeast inh: 16; tim23-1 inh: 6; PfHsp90 set2: -1; TIM10 inh: 7; tim10-1 inh: -4; SKKanGAS inh: 53*

What do the screens show for `Oc1ccccc1-c1nc(/C=C/c2ccccc2)nn1-c1ccccc1`?
PfHsp90 set2: -9; SKKanGAS inh: 15

What do the screens show for `O=C(Nn1c(Cc2ccccc2)nc2ccccc2c1=O)c1c(O)c2cccc3c2n(c1=O)CCC3`?
NLRP3 yeast inh: 12; tim23-1 inh: 23; PfHsp90 set2: -25; TIM10 inh: 24; tim10-1 inh: 23; SKKanGAS inh: 71*

Results for CCCCCCCCCCCCCCCC[n+]1ccccc1 ?
PfHsp90 set2: 114*

How did O=C(Cn1cc(C(F)(F)F)ccc1=O)N1CCc2ccccc2C1 do in these assays?
NLRP3 yeast inh: 2; tim23-1 inh: -12; PfHsp90 set2: -3; TIM10 inh: -4; tim10-1 inh: -15

What do the screens show for `COc1cc(OC)c2cc(C(=O)N/N=C/c3ccccc3O)[nH]c2c1`?
NLRP3 yeast inh: 20; tim23-1 inh: 26; PfHsp90 set2: 15; TIM10 inh: 21; tim10-1 inh: 1; SKKanGAS inh: 103*

What do the screens show for `COc1ccc(OCC(=O)NNC(=S)NC(=O)C2CCCCC2)cc1`?
NLRP3 yeast inh: 27; tim23-1 inh: 18; TIM10 inh: -22; tim10-1 inh: 19; SKKanGAS inh: 64*

What do the screens show for `COc1cccc(CN(CC(=O)NC2CCCC2)C(=O)c2csnn2)c1`?
NLRP3 yeast inh: 24; tim23-1 inh: 1; PfHsp90 set2: 4; TIM10 inh: -7; tim10-1 inh: 8; SKKanGAS inh: 0

Results for COc1ccc(OC)c(C2C(C(=O)c3ccccc3)=C(C)Nc3nc4ccccc4n32)c1 (stereo not given) ?
NLRP3 yeast inh: 12; tim23-1 inh: 16; PfHsp90 set2: -6; TIM10 inh: -6; tim10-1 inh: -3; SKKanGAS inh: 76*

Results for Cc1cc(C)c(OCC(=O)N(Cc2ccc(N(C)C)cc2)C2CCS(=O)(=O)C2)c(C)c1 (stereo not given) ?
NLRP3 yeast inh: -17; tim23-1 inh: 20; PfHsp90 set2: 18; TIM10 inh: -5; tim10-1 inh: 3; SKKanGAS inh: -2

What do the screens show for `Cc1ccc(NC(=O)c2ccc3ccccc3n2)cc1S(=O)(=O)N1CCOCC1`?
NLRP3 yeast inh: -43; tim23-1 inh: 16; PfHsp90 set2: -18; TIM10 inh: 9; tim10-1 inh: 22; SKKanGAS inh: 1

Results for CCC1C(=NO)C(CC)C(c2ccccc2)NC1c1ccccc1 (stereo not given) ?
NLRP3 yeast inh: 13; tim23-1 inh: 23; PfHsp90 set2: -13; TIM10 inh: 32; tim10-1 inh: 28; SKKanGAS inh: 58*

How did Cc1ccc(C(=O)/C=C\C(=O)c2ccc(C)cc2)cc1 do in these assays?
PfHsp90 set2: -12; SKKanGAS inh: 56*

Results for OC[C@@H]1[C@@H](c2ccc(F)cc2)C(c2ccccc2)=NN1c1ccccc1 ?
tim23-1 inh: 46; PfHsp90 set2: -43; TIM10 inh: 18; tim10-1 inh: 16

Results for Cc1ccc(S(=O)(=O)c2c(C)nn(C(C)(C)C)c2OC(=O)C(C)(C)C)cc1 ?
NLRP3 yeast inh: -1; tim23-1 inh: 39; PfHsp90 set2: -15; TIM10 inh: 8; tim10-1 inh: 32; SKKanGAS inh: -5

Results for Cc1ccc(Sc2ccc(CN3CCCC3)cc2[N+](=O)[O-])cc1 ?
NLRP3 yeast inh: 36; tim23-1 inh: 18; PfHsp90 set2: 23; TIM10 inh: 6; tim10-1 inh: 17; SKKanGAS inh: -21

Results for COc1cnc(-c2ccccn2)nc1Oc1ccccc1 ?
NLRP3 yeast inh: 12; tim23-1 inh: -8; PfHsp90 set2: -5; TIM10 inh: -38; tim10-1 inh: -5; SKKanGAS inh: 57*

What do the screens show for `CCCCCN(C(=O)CSc1n[nH]c(-c2ccc(C)cc2)n1)c1c(N)n(CCCC)c(=O)[nH]c1=O`?
NLRP3 yeast inh: 16; tim23-1 inh: 20; PfHsp90 set2: 4; TIM10 inh: 2; tim10-1 inh: 14; SKKanGAS inh: 4

Screening results from PubChem.
